The inhibition is the drop in the measured response relative to a control, in per cent.

In assay [1] the target is T1, Serine/threonine-protein kinase Nek9 (Homo sapiens) (UniProt Q8TD19).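 Further: each value is a mean percent inhibition of NEK9.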
T1 sequence (whole entry): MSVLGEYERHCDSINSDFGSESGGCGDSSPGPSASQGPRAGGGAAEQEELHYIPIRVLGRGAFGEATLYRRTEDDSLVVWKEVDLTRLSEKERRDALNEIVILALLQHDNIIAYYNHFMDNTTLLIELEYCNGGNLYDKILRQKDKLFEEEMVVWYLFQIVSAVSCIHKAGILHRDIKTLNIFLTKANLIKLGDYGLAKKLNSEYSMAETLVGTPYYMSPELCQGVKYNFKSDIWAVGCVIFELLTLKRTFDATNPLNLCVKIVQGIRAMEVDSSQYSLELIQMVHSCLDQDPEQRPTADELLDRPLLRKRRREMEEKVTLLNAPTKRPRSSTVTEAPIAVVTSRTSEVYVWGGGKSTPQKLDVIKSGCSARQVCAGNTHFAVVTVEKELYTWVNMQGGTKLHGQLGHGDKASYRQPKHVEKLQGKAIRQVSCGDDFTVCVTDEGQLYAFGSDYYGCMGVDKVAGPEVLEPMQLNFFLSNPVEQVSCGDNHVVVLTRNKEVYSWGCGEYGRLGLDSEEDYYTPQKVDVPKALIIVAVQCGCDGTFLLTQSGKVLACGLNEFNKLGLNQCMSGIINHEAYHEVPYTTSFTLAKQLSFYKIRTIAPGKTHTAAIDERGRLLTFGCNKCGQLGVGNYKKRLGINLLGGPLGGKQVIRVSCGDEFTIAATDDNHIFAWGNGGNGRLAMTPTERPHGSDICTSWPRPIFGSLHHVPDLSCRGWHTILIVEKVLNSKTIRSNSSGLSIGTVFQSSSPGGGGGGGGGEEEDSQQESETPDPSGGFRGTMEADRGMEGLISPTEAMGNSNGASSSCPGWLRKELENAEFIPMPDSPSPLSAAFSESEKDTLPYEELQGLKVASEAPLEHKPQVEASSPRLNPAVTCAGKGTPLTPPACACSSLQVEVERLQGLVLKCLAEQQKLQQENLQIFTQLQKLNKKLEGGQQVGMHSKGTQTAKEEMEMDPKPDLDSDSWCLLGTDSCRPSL
The settings on record: at 1 µM.

The target of assay [2] is Serine/threonine-protein kinase PLK1 (Homo sapiens) (UniProt P53350). The settings on record: at 0.1 µM.
Serine/threonine-protein kinase PLK1 (Homo sapiens), sequence (P53350 whole entry): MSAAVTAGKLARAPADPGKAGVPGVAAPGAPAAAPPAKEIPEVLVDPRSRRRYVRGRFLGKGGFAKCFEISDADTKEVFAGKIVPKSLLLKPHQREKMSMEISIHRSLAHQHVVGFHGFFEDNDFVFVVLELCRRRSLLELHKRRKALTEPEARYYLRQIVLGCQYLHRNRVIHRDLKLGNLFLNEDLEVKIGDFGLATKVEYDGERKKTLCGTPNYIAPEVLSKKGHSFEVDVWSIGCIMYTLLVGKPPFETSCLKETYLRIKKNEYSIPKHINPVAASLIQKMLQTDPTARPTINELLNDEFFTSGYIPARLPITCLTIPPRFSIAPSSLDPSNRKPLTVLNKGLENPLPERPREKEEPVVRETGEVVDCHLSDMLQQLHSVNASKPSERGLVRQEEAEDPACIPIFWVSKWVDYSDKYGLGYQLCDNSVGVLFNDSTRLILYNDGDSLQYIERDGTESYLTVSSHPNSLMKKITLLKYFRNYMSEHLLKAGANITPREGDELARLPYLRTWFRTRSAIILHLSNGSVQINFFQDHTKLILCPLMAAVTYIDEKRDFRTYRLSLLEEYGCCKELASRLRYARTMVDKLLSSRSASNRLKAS
Assay [3] has the same target. The note with it: at 1 µM.
Assay [4] deals with T2, Dual specificity protein kinase TTK (Homo sapiens) (UniProt P33981).
T2 sequence (whole entry): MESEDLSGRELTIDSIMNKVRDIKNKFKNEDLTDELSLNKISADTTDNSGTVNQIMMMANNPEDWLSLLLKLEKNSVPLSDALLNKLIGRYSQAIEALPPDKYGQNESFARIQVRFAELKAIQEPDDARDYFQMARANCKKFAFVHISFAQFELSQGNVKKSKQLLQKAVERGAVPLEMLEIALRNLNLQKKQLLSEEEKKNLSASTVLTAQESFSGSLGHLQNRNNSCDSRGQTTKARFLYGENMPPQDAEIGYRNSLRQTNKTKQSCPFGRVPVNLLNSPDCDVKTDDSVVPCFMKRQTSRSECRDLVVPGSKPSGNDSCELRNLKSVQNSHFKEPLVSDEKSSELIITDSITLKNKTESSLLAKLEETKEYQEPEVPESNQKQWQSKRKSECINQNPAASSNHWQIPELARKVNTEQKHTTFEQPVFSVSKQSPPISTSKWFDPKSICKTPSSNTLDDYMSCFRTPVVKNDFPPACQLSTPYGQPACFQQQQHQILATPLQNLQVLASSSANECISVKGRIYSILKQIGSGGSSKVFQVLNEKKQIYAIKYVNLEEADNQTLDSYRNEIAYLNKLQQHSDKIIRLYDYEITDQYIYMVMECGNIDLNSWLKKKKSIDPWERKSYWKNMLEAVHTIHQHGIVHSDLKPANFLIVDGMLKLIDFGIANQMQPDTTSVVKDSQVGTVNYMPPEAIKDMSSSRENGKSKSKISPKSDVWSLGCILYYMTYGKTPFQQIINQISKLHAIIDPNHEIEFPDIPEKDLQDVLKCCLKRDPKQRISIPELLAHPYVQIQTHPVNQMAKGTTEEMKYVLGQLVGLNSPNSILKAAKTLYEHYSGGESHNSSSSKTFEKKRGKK
The settings on record: at 0.1 µM.

The subject of assay [5] is T3, Receptor-type tyrosine-protein kinase FLT3 (Homo sapiens), P36888 [D835Y].
T3 sequence (whole entry): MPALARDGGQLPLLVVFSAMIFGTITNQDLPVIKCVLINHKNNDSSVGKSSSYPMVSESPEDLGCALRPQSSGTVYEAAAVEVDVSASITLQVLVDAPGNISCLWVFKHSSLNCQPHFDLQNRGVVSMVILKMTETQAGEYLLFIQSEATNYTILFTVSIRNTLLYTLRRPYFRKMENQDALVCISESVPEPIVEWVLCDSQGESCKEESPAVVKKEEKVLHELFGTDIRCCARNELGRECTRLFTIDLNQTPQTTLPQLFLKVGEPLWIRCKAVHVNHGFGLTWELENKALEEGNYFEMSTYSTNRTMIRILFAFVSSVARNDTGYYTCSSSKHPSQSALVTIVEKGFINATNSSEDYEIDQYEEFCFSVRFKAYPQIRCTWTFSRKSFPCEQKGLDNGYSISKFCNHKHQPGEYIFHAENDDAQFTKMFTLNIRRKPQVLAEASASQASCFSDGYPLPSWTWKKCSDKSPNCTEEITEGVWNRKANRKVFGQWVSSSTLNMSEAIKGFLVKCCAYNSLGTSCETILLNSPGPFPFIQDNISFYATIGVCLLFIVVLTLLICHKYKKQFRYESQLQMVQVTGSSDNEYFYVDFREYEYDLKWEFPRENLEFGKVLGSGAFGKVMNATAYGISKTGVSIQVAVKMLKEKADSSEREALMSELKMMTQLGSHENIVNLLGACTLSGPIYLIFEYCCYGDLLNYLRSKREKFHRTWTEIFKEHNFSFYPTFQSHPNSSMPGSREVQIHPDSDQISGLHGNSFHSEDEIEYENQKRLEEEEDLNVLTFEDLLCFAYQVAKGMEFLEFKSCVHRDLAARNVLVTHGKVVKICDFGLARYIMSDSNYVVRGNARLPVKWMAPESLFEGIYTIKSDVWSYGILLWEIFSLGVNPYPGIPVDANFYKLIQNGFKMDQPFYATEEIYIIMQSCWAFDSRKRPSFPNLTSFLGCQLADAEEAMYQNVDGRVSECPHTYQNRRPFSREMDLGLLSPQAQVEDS
The note with it: at 1 µM.

Assay [6] deals with Vascular endothelial growth factor receptor 3 (Homo sapiens) (UniProt P35916). The settings on record: at 0.1 µM.
The target is the same in assay [7]. The settings on record: at 1 µM.
Assay [8] has as its target Macrophage colony-stimulating factor 1 receptor (Homo sapiens) (UniProt P07333). The settings on record: at 0.1 µM.
The target is the same in assay [9]. The settings on record: at 1 µM.
For assay [10], the target named is Tyrosine-protein kinase Fyn (Homo sapiens) (UniProt P06241). The settings on record: at 0.1 µM.
Tyrosine-protein kinase Fyn (Homo sapiens), sequence (P06241 2-537 limits assumed): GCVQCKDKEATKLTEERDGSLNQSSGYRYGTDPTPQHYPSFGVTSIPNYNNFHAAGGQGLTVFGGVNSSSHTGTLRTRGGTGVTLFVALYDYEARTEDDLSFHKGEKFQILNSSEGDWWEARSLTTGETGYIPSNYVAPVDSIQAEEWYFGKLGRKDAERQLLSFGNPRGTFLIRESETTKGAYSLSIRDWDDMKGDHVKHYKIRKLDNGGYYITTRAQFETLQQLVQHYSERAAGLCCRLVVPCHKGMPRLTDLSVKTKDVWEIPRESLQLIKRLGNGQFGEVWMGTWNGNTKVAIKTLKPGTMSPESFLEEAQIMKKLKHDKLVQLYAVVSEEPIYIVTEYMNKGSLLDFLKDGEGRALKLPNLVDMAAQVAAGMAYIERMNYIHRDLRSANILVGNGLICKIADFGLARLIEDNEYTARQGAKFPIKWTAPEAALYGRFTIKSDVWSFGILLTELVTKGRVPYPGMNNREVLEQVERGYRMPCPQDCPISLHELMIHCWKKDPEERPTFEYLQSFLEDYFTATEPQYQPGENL
Assay [11] has the same target. The settings on record: at 1 µM.
For assay [12], the target named is Tyrosine-protein kinase HCK (Homo sapiens) (UniProt P08631). The note with it: at 0.1 µM.
Tyrosine-protein kinase HCK (Homo sapiens), sequence (P08631 2-526 limits assumed): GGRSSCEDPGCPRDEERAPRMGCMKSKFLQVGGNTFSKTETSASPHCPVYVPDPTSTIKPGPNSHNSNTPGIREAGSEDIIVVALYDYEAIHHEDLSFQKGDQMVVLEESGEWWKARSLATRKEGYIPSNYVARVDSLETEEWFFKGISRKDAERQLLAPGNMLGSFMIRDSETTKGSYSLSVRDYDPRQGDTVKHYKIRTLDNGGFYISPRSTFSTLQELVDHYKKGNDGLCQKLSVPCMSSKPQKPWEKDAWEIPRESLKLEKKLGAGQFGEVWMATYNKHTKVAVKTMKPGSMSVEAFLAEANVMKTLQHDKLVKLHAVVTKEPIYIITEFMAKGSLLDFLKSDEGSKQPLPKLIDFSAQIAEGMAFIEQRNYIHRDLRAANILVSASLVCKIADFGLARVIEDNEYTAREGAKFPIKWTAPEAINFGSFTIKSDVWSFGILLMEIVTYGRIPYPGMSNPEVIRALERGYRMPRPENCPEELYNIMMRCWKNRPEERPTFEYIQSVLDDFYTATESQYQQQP
Assay [13] has the same target. The settings on record: at 1 µM.
Assay [14] concerns the target Insulin-like growth factor 1 receptor (Homo sapiens) (UniProt P08069). The settings on record: at 0.1 µM.
Assay [15] has the same target. The settings on record: at 1 µM.
Assay [16] concerns the target Insulin receptor (Homo sapiens) (UniProt P06213). The note with it: at 0.1 µM.
The target is the same in assay [17]. The settings on record: at 1 µM.
In assay [18] the target is Insulin receptor-related protein (Homo sapiens) (UniProt P14616). The settings on record: at 0.1 µM.
Insulin receptor-related protein (Homo sapiens), sequence (P14616 27-742 limits assumed): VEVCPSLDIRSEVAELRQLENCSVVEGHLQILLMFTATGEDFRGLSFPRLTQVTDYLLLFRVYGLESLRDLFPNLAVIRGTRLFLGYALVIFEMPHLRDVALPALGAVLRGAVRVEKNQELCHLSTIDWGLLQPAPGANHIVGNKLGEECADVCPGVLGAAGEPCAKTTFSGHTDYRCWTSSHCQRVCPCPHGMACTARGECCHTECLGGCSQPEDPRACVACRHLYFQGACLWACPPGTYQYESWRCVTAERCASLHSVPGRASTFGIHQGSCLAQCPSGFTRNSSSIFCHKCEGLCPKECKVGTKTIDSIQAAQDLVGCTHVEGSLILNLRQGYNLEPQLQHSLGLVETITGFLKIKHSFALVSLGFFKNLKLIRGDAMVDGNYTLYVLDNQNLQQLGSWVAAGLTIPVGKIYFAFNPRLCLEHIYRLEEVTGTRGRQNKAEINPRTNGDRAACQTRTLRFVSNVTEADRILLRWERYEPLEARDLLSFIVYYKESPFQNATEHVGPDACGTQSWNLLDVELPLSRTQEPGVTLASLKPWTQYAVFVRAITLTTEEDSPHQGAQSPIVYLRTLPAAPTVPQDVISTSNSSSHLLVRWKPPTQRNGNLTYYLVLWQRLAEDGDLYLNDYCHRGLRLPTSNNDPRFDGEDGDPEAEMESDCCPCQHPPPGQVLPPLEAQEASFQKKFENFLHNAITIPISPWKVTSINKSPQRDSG
Insulin receptor-related protein (Homo sapiens), sequence (P14616 747-1297 limits assumed): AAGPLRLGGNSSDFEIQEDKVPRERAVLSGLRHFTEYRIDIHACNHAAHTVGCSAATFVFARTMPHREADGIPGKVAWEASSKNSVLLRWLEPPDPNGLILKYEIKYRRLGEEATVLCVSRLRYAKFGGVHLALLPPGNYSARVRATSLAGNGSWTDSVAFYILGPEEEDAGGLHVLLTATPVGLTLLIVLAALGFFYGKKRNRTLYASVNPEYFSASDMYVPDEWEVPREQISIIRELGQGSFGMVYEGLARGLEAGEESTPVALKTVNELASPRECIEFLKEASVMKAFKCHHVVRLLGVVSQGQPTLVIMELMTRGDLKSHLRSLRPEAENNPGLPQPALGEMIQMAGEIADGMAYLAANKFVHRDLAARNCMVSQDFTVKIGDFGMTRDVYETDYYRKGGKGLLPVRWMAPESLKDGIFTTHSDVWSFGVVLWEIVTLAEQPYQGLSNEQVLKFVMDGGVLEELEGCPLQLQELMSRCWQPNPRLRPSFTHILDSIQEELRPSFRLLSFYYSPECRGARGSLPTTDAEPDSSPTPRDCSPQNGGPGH
For assay [19] the target is unchanged. The note with it: at 1 µM.
The target in assay [20] is T4, Tyrosine-protein kinase ITK/TSK (Homo sapiens) (UniProt Q08881).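 Further: mean percent inhibition of ITK from the GSK PKIS screen.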
T4 sequence (whole entry): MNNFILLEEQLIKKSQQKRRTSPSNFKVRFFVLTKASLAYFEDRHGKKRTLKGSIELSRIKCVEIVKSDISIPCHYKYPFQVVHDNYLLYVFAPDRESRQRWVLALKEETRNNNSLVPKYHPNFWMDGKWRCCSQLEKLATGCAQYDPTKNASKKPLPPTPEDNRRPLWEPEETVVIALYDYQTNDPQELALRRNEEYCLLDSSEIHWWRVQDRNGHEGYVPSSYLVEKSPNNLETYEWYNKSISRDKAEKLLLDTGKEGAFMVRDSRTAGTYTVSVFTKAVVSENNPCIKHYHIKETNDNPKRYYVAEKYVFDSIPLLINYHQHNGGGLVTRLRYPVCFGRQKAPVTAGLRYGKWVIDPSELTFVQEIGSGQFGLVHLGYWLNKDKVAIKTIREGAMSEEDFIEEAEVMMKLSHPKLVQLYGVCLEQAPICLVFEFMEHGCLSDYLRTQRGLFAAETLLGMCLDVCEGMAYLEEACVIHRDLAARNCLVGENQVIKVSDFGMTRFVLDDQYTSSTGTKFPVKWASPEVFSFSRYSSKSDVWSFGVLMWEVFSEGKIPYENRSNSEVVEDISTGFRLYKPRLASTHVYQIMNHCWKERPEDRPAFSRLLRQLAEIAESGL
The note with it: at 0.1 µM.

Insulin receptor (Homo sapiens), sequence (P06213 28-758 limits assumed): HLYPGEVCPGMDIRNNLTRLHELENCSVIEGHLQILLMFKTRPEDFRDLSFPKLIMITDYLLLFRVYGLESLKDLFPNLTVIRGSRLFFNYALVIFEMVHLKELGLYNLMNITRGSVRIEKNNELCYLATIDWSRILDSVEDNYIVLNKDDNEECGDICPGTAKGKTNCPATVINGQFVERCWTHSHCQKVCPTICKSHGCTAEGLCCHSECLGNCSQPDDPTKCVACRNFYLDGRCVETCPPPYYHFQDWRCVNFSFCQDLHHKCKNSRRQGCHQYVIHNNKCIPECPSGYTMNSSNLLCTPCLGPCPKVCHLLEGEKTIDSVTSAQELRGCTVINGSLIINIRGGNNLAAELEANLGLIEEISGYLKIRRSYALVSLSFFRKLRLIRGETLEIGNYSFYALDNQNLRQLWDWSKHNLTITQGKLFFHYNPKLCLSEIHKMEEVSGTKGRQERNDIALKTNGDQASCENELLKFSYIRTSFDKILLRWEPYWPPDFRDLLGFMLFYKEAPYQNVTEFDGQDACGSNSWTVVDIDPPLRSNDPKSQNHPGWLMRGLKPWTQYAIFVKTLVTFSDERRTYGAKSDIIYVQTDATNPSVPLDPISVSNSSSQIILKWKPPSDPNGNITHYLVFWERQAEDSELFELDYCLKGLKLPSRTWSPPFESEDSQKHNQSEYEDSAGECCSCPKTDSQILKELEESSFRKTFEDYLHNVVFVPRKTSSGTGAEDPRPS
Insulin receptor (Homo sapiens), sequence (P06213 763-1382 limits assumed): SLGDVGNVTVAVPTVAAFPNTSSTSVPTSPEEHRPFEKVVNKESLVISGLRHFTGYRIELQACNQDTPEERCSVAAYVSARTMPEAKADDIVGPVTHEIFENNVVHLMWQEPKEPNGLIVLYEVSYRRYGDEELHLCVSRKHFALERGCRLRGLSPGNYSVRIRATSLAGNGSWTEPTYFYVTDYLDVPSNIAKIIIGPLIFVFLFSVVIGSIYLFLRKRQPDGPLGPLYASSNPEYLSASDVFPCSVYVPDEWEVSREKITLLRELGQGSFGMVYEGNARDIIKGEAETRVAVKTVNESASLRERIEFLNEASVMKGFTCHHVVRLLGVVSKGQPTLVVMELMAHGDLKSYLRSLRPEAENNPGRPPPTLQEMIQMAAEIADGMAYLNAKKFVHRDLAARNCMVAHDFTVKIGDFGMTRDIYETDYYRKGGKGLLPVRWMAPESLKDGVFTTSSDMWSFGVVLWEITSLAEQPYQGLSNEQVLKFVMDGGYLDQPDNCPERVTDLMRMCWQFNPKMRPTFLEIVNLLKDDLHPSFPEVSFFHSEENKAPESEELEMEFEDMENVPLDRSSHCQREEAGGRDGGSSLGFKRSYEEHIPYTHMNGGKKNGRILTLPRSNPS

As to `O=C(Nc1n[nH]c2nnc(-c3cccnc3)cc12)C1CC1`, the inhibition is 1.12% in assay [1]; -0.87% in assay [2]; 2.11% in [3]; 1.85% in assay [4]; -1.95% in assay [5]; 0.27% in [6]. Besides, the inhibition in [7] is 3.35%; in assay [8], -1.71%; in assay [9], 5.46%; in assay [10], 1.64%; in assay [11], 4.86%; in [12] it was 0.81%. For the same compound, the inhibition is 2.83% in [13]; 0.22% in assay [14]; -1.27% in assay [15]; 3.48% in [16]; 1.82% in assay [17]; -0.87% in assay [18]. Besides, the inhibition is -1.01% in assay [19] and 0.11% in [20].
For the compound `COc1ccc(-c2nn3ncccc3c2-c2ccnc(Nc3ccc(F)c(F)c3)n2)cc1`, the inhibition in assay [1] is 7.17%; in assay [2], 1.8%; in assay [3], 2.27%; in [4], 15.1%; in [5] it was 2.1%; in [6], 4.09%. Besides, the inhibition in assay [7] was 8.94%; in [8], 5.19%; in [9], 14.8%; in assay [10] it was 2.85%; in assay [11], 12.1%; in assay [12] it was 3.38%. Moreover, the inhibition was determined as 16.5% in assay [13]; 2.75% in assay [14]; 3.2% in assay [15]; 4.32% in [16]; 2.06% in assay [17]; 3.12% in [18]. In addition, the inhibition in assay [19] was found to be 3.47%; in assay [20], 0.92%.
As for `COc1cc(N2CCN(C(C)C)CC2)ccc1Nc1nc(Nc2cccc3ncccc23)c2cc[nH]c2n1`, the inhibition in [1] was -1.45%; in [2], -0.26%; in assay [3], 0.8%; in assay [4] it was 52.1%; in assay [5], 1.87%; in assay [6] it was 0.19%. Further, the inhibition came to 0.22% in [7]; 1.9% in assay [8]; 3.33% in [9]; 2.06% in [10]; 2.23% in assay [11]; 0.79% in assay [12]. Further, the inhibition is 1.71% in [13]; 12% in [14]; 60.5% in assay [15]; 22.6% in [16]; 82.1% in [17]; -1.05% in assay [18]. Moreover, the inhibition is 14.8% in assay [19] and -0.09% in [20].
As to `Cc1ccc(-c2cc3c(NC(=O)C4CC4)ncnc3o2)cc1`, the inhibition in assay [1] came to 4.87%; in assay [2] it was 3.28%; in [3], 2.79%; in assay [4], 6.01%; in [5], 3.4%; in assay [6] it was 3.84%. The inhibition in assay [7] came out at 9.25%; in [8] it was 20.6%; in assay [9], 66.9%; in [10], 6.5%; in assay [11] it was 5.49%; in assay [12], 7.39%. Moreover, the inhibition in assay [13] turned out to be 21.8%; in assay [14], 5.44%; in assay [15], 5.98%; in [16], 5.37%; in assay [17], 5.18%; in assay [18], 5.59%. The inhibition was found to be 2.34% in assay [19] and 1.76% in assay [20].
Turning to `CNC(=O)c1sc(-n2cnc3cc(OC)c(OC)cc32)cc1OCc1ccccc1C(F)(F)F`, the inhibition was 9.14% in assay [1]; 4.65% in assay [2]; 17.8% in [3]; 4.81% in [4]; -2.47% in [5]; 3.76% in [6]. The inhibition in assay [7] is 6.76%; in assay [8] it was -2.22%; in assay [9], 7.07%; in assay [10] it was 2.51%; in assay [11] it was 18.9%; in assay [12], 5.55%. In addition, the inhibition was 14% in assay [13]; -3.71% in assay [14]; 1.09% in [15]; -4.16% in assay [16]; -0.01% in [17]; 2.15% in assay [18]. Moreover, the inhibition in assay [19] came to 2.12%; in assay [20], 0.38%.

(Values after ChEMBL document CHEMBL1961873, “Compounds: GSK PKIS; Assays: Nanosyn kinase panel” (2012).)
